Measurements published in PubChem BioAssay AID651635 (National Center for Advancing Translational Sciences (NCATS), 2012).
Among all 400,000 compounds or so, about 1,900 (0.47%) were called active. Roughly 14% stayed inconclusive and do not appear here. The call rests on the fitted dose curve; in most records, active means well fitted cell-killing curve with a large enough effect; inconclusive means small, poorly fitted or top-dose-only effect, or effect the other way; inactive means no such curve, though single readings can be large or run the other way. The list comes from a sample in which actives are over-represented; it also holds similar structures and randomly drawn compounds. A call without a number means that no potency is given here.

Assay: Viability Counterscreen for Primary qHTS for Inhibitors of ATXN expression; further: nearly all actives have a fitted effect of over 40% in size
Settings: S2 cells (HEK-293 line with an ATXN2-luciferase reporter) viability, CellTiter-Fluor protease fluorescence, 24 h; series mostly up to 56.7 µM
Excerpt: Spinocerebellar ataxia type 2 (SCA2) is a multisystem neurodegenerative disease caused by a dominantly-acting mutation leading to expansion of a polyQ domain in the ataxin-2 protein (ATXN2). SCA2 patients develop progressive ataxia and later lose function in other neuronal systems. Prominent parkinsonian signs develop in some patients. Similar to many neurodegenerative disorders, no symptomatic or disease-modifying treatments are known.
The primary objective of the proposed research is to identify compounds inhibiting ATXN2 expression and to test them for efficacy in SCA2 mouse models. To this end, we have developed a cell-based assay paired with an in vivo mouse model using identical luciferase expression constructs. This approach takes advantage of an ATXN2-luciferase transgene, with the luciferase gene flanked by the upstream and downstream portions of the ATXN2 gene. This primary assay was tested against the NIH Molecular Libraries Small Molecule Repository (MLSMR).
NIH Chemical Genomics Center [NCGC]
NIH Molecular Libraries Probe Centers Network [MLPCN]
Assay Submitter (PI): Daniel Scoles, University of Utah
PROTOCOL TABLE (as described by Inglese J, Shamu CE and Guy RK. 2007)
SEQUENCE No. (e.g., 1, 2, 3, etc.); […] (e.g., Cells, Incubation, Reagent, etc.); VALUE; DESCRIPTION.
1; Cells; 4 uL; white, solid bottom, 1536-well Greiner assay plate.
2; Incubation; 2 hr; 37 degree C in 5% humidified CO2.
3; Compounds; 23 nL; Kalypsis pintool (Wako USA) equipped with a 1536-well pin head.
4; Incubation; 24 hr; 37 degree C in 5% humidified CO2.
5; Reagent; 1 uL; Gly-Phe-7-Amino-4-trifluoromethylcoumarin.
6; Incubation; 30 min; 37 degree C in 5% humidified CO2.
7; Detection; Fluorescence; ViewLux plate reader (PerkinElmer).
8; Reagent; 3 uL; SteadyGlo luciferase solution (Promega).
9; Incubation; 5 min; room temperature.
10; Detection; Luminescence; ViewLux plate reader (PerkinElmer).
NOTES (numbers refer to Sequence numbers above)
1. S2 cells expressing ATXN2-luciferase reporter were suspended in phenol-red free DMEM and dispensed in assay plates using a Multidrop Combi dispenser (Thermo Fisher Scientific).
2. Assay plates were incubated. Evaporation was prevented by covering assay plates with metal lids containing holes to allow gas diffusion.
3. […] Vehicle-only plates, with DMSO being pin-transferred to columns 5-48, were inserted uniformly at the beginning and the end of each library to monitor and record any shifts in assay performance.
5. 125 uM Gly-Phe-7-Amino-4-trifluoromethylcoumarin (MP Biomedicals) working concentration was used at a final concentration of 25 uM.
7. To assess cell viability; the assay plates were read using the ViewLux high-throughput CCD imager (PerkinElmer), wherein single end-point fluorescence measurement was acquired (excitation 405/10; emission 540/25 nm).
8. Detection reagent SteadyGlo Luciferase (Promega) was added to the assay plate.
10. Luminescence is then measured on the ViewLux imager equipped with a clear emission filter using a 2 sec exposure. All screening operations were performed on a fully integrated robotic system (Kalypsys) containing one RX-130 and two RX-90 anthropomorphic robotic arms (Staubli).
Inglese J, Shamu CE and Guy RK, Reporting data from high throughput screening of small molecule libraries, Nature Chemical Biology, 2007, 3(8): 438-441. doi.org/10.1038/nchembio0807-438.
Potency means the concentration at half of the fitted maximal effect.

| SMILES | Potency |
| --- | --- |
| CCOC(=O)[C@H](CCc1ccccc1)N[C@@H](C)C(=O)N1CC2(C[C@H]1C(=O)O)SCCS2 | inactive |
| Cc1nc2ccccc2nc(C)c1=NOCc1ccc(Cl)cc1Cl | inactive |
| CCCCS(=O)(=O)c1oc(-c2cccs2)nc1S(=O)(=O)c1ccccc1 | 3.16 µM (active) |
| CCCCNC(=O)C1CCC(CNS(=O)(=O)c2ccc(NC(C)=O)cc2)CC1 (stereo unspecified) | inactive |
| COCC(=O)Nc1cc(C(=O)N2CCCC(c3ccccc3)CC2)c2c(c1)nc(-c1ccncc1)n2C (stereo unspecified) | inactive |
| CC(C)n1cnc2c(NCc3ccccc3)cc(OCC3CCN(C)CC3)cc21 | 31.6 µM (active) |
| CC(C)(C)C(=O)c1c(N)[nH]c(C(=O)c2ccccc2)c1-c1ccc(F)cc1 | inactive |
| COc1ccc(Cl)cc1N(CC(=O)N/N=C/c1ccc(OCC(N)=O)cc1)S(C)(=O)=O | inactive |
| C[C@H]1C[C@H]2[C@@H]3CCC4=CC(=O)C=C[C@]4(C)[C@@H]3C(=O)C[C@]2(C)[C@@]1(O)C(=O)CO | inactive |
| Cc1ccc(CNC(=O)CSC2=Nc3ccccc3C3=NC(C)C(=O)N23)cc1 (stereo unspecified) | inactive |
| Cc1ccc(-c2ccc(C(=O)N3CCc4nnc(CNC(=O)c5ccccc5)n4CC3)cc2)cc1 | inactive |
| CCCS(=O)(=O)c1ncc(Cl)c(C(=O)Nc2scc(-c3ccccc3)c2C(=O)OCC)n1 | 15.8 µM (active) |
| O=C(CCl)Nc1cccc(CP(=O)(c2ccccc2)c2ccccc2)c1 | 14.1 µM (active) |
| COc1ccc(C(NC(=O)C2CCN(CCCc3ccccc3)CC2)c2cccs2)cc1 (stereo unspecified) | inactive |
| Cn1nc(-c2ccccc2)c2cc([N+](=O)[O-])ccc21 | inactive |
| O=C(C(=O)N1CCOc2ccc(CN3CCN(Cc4ccccn4)CC3)cc2C1)c1ccccc1 | inactive |
| CC(C)NC(=O)N1Cc2cc(C(=O)NCC(F)(F)F)nc(-c3cccc(-c4cc5ccccc5o4)c3)c2[C@@H]1CCO | inactive |
| COc1ccc(CCNc2ncnc3sc(C(=O)N4CCCC4)c(C)c23)cc1OC | inactive |
| CC(C)C[C@H]1CNC(=S)N1C[C@H]1CCCN1C[C@H](Cc1ccc(O)cc1)N1C[C@H](Cc2ccc(O)cc2)N(CC2CCCCC2)C1=S | 31.6 µM (active) |
| COc1ccccc1C1CN(CCNC(=O)C2=CCCC2)Cc2ccccc2O1 (stereo unspecified) | inactive |
| CCC1(C2CCN(C(=O)c3cccc(F)c3F)CC2)NC(=O)N(CCc2scnc2C)C1=O (stereo unspecified) | inactive |
| CCOc1ccc(NS(=O)(=O)c2ccc(N)cc2)nn1 | inactive |
| O=C(NC(c1ccc(Cl)cc1)c1cnccn1)C1CCN(Cc2ccc(Cl)cc2)CC1 (stereo unspecified) | inactive |
| O=C(NCCc1ccccc1)c1cccc(NC(=O)c2ccccc2)c1 | inactive |
| O=C(CSCc1ccccc1)Nc1ccccc1 | inactive |
| NC(=O)CSC1=Nc2ccccc2C2=NC(CCC(=O)NCc3ccc(F)cc3)C(=O)N12 (stereo unspecified) | inactive |
